# Experimental data taken from PubChem BioAssay AID1159580 (chemical genetic matrix, 2015).
# In all, about 5,500 compounds went through this assay and about 2,000 (36%) were called active. Roughly 18% stayed inconclusive and do not appear here. The list shows a part of the results. A number with no mark means an inactive call. Cut-off read from the data, not from the text of the source: active = normalized growth mostly below about 0.91 (no sharp cut-off); inconclusive = no clear call, values can overlap the other calls; inactive = mostly above about 0.92.
# Assay: chemical genetic growth profiling, strain panel (AID 1159580);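 note: tested at 20 µM; growth read once vehicle control cultures reached saturation at 30 °C; 1 = growth at the plate median or of vehicle wells; lower values mean less growth of the strain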
# Settings: growth OD
smiles,measurement,setting,value
CCC(C)(C)C(=O)O[C@H]1C[C@@H](C)C=C2C=C[C@H](C)[C@H](CC[C@@H]3C[C@@H](O)CC(=O)O3)[C@H]21,normalized growth,"S. cerevisiae deletion strains, locus YJR075W, strain HOC1, active compounds read low",1
same,normalized growth,"S. cerevisiae deletion strains, locus YKL009W, strain mrt4, active compounds read low",0.93
same,normalized growth,"S. cerevisiae deletion strains, locus YKL068W, active compounds read low",1.03
same,normalized growth,"S. cerevisiae deletion strains, locus YKL085W, strain MDH1 (second series), active compounds read low",1.02
same,normalized growth,"S. cerevisiae deletion strains, locus YKL085W, strain MDH1, active compounds read low",1.02
same,normalized growth,"S. cerevisiae deletion strains, locus YKL160W, strain elf1, active compounds read low",0.949
same,normalized growth,"S. cerevisiae deletion strains, locus YKL190W, strain CNB1, active compounds read low",1.01
same,normalized growth,"S. cerevisiae deletion strains, locus YKR001C, strain vps1, active compounds read low",1.01
same,normalized growth,"S. cerevisiae deletion strains, locus YKR026C, strain gcn3, active compounds read low",1.01
same,normalized growth,"S. cerevisiae deletion strains, locus YKR091W, strain srl3, active compounds read low",1.02
same,normalized growth,"S. cerevisiae deletion strains, locus YLL001W, strain dnm1, active compounds read low",1
same,normalized growth,"S. cerevisiae deletion strains, locus YLL026W, active compounds read low",0.981
same,normalized growth,"S. cerevisiae deletion strains, locus YLL041C, strain sdh2, active compounds read low",1.01
same,normalized growth,"S. cerevisiae deletion strains, locus YLR027C, strain aat2, active compounds read low",0.976
same,normalized growth,"S. cerevisiae deletion strains, locus YLR039C, strain RIC1, active compounds read low",1.1
same,normalized growth,"S. cerevisiae deletion strains, locus YLR058C, strain SHM2, active compounds read low",1.02
same,normalized growth,"S. cerevisiae deletion strains, locus YLR102C, strain apc9, active compounds read low",1.04
same,normalized growth,"S. cerevisiae deletion strains, locus YLR113W, strain HOG1, active compounds read low",1.04
same,normalized growth,"S. cerevisiae deletion strains, locus YLR221C, strain rsa3, active compounds read low",0.909
same,normalized growth,"S. cerevisiae deletion strains, locus YLR258W, strain gsy2, active compounds read low",0.927
same,normalized growth,"S. cerevisiae deletion strains, locus YLR262C, strain YPT6 (second series), active compounds read low",1.05
same,normalized growth,"S. cerevisiae deletion strains, locus YLR262C, strain YPT6, active compounds read low",0.58
same,normalized growth,"S. cerevisiae deletion strains, locus YLR268W, strain sec22, active compounds read low",0.993
same,normalized growth,"S. cerevisiae deletion strains, locus YLR320W, strain mms22, active compounds read low",0.855 (active)
same,normalized growth,"S. cerevisiae deletion strains, locus YLR330W, strain CHS5, active compounds read low",1
same,normalized growth,"S. cerevisiae deletion strains, locus YLR342W, strain FKS1 (second series), active compounds read low",1.01
same,normalized growth,"S. cerevisiae deletion strains, locus YLR342W, strain FKS1, active compounds read low",1
same,normalized growth,"S. cerevisiae deletion strains, locus YLR357W, strain rsc2, active compounds read low",1.01
same,normalized growth,"S. cerevisiae deletion strains, locus YLR370C, strain arc18, active compounds read low",1.01
same,normalized growth,"S. cerevisiae deletion strains, locus YLR371W, strain rom2, active compounds read low",1.04
same,normalized growth,"S. cerevisiae deletion strains, locus YLR384C, strain iki3, active compounds read low",0.978
same,normalized growth,"S. cerevisiae deletion strains, locus YLR418C, strain cdc73, active compounds read low",0.856
same,normalized growth,"S. cerevisiae deletion strains, locus YML016C, strain PPZ1, active compounds read low",1.02
same,normalized growth,"S. cerevisiae deletion strains, locus YML032C, strain rad52, active compounds read low",1.02
same,normalized growth,"S. cerevisiae deletion strains, locus YML120C, strain ndi1, active compounds read low",0.987
same,normalized growth,"S. cerevisiae deletion strains, locus YML124C, strain tub3, active compounds read low",1.04
same,normalized growth,"S. cerevisiae deletion strains, locus YMR058W, strain fet3, active compounds read low",0.977
same,normalized growth,"S. cerevisiae deletion strains, locus YMR078C, strain ctf18, active compounds read low",1.04
same,normalized growth,"S. cerevisiae deletion strains, locus YMR125W, strain sto1, active compounds read low",0.97
same,normalized growth,"S. cerevisiae deletion strains, locus YMR129W, active compounds read low",1.02
same,normalized growth,"S. cerevisiae deletion strains, locus YMR205C, strain PFK2, active compounds read low",0.978
same,normalized growth,"S. cerevisiae deletion strains, locus YMR223W, strain ubp8, active compounds read low",0.991
same,normalized growth,"S. cerevisiae deletion strains, locus YMR231W, strain pep5, active compounds read low",1
same,normalized growth,"S. cerevisiae deletion strains, locus YMR263W, strain SAP30, active compounds read low",0.99
same,normalized growth,"S. cerevisiae deletion strains, locus YMR307W, strain GAS1, active compounds read low",0.554 (active)
same,normalized growth,"S. cerevisiae deletion strains, locus YNL067W, strain RPL9B, active compounds read low",0.998
same,normalized growth,"S. cerevisiae deletion strains, locus YNL071W, strain lat1, active compounds read low",0.834 (active)
same,normalized growth,"S. cerevisiae deletion strains, locus YNL128W, strain TEP1, active compounds read low",0.979
same,normalized growth,"S. cerevisiae deletion strains, locus YNL153C, strain GIM3, active compounds read low",0.986
same,normalized growth,"S. cerevisiae deletion strains, locus YNL183C, strain NPR1, active compounds read low",0.897
same,normalized growth,"S. cerevisiae deletion strains, locus YNL209W, strain ssb2, active compounds read low",0.88 (active)
same,normalized growth,"S. cerevisiae deletion strains, locus YNL233W, strain BNI4, active compounds read low",0.947
same,normalized growth,"S. cerevisiae deletion strains, locus YNL248C, strain rpa49, active compounds read low",0.932
same,normalized growth,"S. cerevisiae deletion strains, locus YNL250W, strain rad50, active compounds read low",0.988
same,normalized growth,"S. cerevisiae deletion strains, locus YNL271C, strain bni1, active compounds read low",1.01
same,normalized growth,"S. cerevisiae deletion strains, locus YNL298W, strain CLA4, active compounds read low",1.03
same,normalized growth,"S. cerevisiae deletion strains, locus YNL307C, strain MCK1, active compounds read low",0.942
same,normalized growth,"S. cerevisiae deletion strains, locus YNL322C, strain KRE1 (second series), active compounds read low",1.07
same,normalized growth,"S. cerevisiae deletion strains, locus YNL322C, strain KRE1, active compounds read low",1.01
same,normalized growth,"S. cerevisiae deletion strains, locus YNR049C, strain mso1, active compounds read low",1.02
same,normalized growth,"S. cerevisiae deletion strains, locus YNR052C, strain pop2, active compounds read low",0.911 (active)
same,normalized growth,"S. cerevisiae deletion strains, locus YOL006C, strain TOP1, active compounds read low",0.909
same,normalized growth,"S. cerevisiae deletion strains, locus YOL012C, strain htz1",1.29
same,normalized growth,"S. cerevisiae deletion strains, locus YOL147C, strain pex11, active compounds read low",1.04
same,normalized growth,"S. cerevisiae deletion strains, locus YOR001W, strain rrp6, active compounds read low",1.01
same,normalized growth,"S. cerevisiae deletion strains, locus YOR061W, strain CKA2, active compounds read low",1.01
same,normalized growth,"S. cerevisiae deletion strains, locus YOR069W, strain VPS5, active compounds read low",0.998
same,normalized growth,"S. cerevisiae deletion strains, locus YOR070C, strain gyp1, active compounds read low",0.845 (active)
same,normalized growth,"S. cerevisiae deletion strains, locus YOR080W, strain dia2, active compounds read low",0.971
same,normalized growth,"S. cerevisiae deletion strains, locus YOR083W, strain WHI5, active compounds read low",0.981
same,normalized growth,"S. cerevisiae deletion strains, locus YOR106W, strain vam3, active compounds read low",0.931
same,normalized growth,"S. cerevisiae deletion strains, locus YOR136W, strain idh2, active compounds read low",1.01
same,normalized growth,"S. cerevisiae deletion strains, locus YOR144C, strain elg1, active compounds read low",1.03
same,normalized growth,"S. cerevisiae deletion strains, locus YOR184W, strain ser1, active compounds read low",0.944
same,normalized growth,"S. cerevisiae deletion strains, locus YOR231W, strain MKK1, active compounds read low",0.956
same,normalized growth,"S. cerevisiae deletion strains, locus YOR265W, strain rbl2, active compounds read low",0.922 (active)
same,normalized growth,"S. cerevisiae deletion strains, locus YOR270C, strain vph1, active compounds read low",0.57 (active)
same,normalized growth,"S. cerevisiae deletion strains, locus YOR290C, strain snf2, active compounds read low",0.991
same,normalized growth,"S. cerevisiae deletion strains, locus YOR316C, strain cot1, active compounds read low",1.03
same,normalized growth,"S. cerevisiae deletion strains, locus YPL051W, strain arl3, active compounds read low",0.946
same,normalized growth,"S. cerevisiae deletion strains, locus YPL055C, strain LGE1, active compounds read low",0.926
same,normalized growth,"S. cerevisiae deletion strains, locus YPL078C, strain atp4, active compounds read low",0.983
same,normalized growth,"S. cerevisiae deletion strains, locus YPL106C, strain sse1, active compounds read low",1.15 [resistant] (active)
same,normalized growth,"S. cerevisiae deletion strains, locus YPL240C, strain hsp82, active compounds read low",0.997
same,normalized growth,"S. cerevisiae deletion strains, locus YPL241C, strain CIN2, active compounds read low",1
same,normalized growth,"S. cerevisiae deletion strains, locus YPL256C, strain CLN2, active compounds read low",1.02
same,normalized growth,"S. cerevisiae deletion strains, locus YPR119W, strain clb2, active compounds read low",1.04
same,normalized growth,"S. cerevisiae deletion strains, locus YPR141C, strain kar3, active compounds read low",1.02
same,normalized growth,"S. cerevisiae deletion strains, locus YPR163C, strain tif3, active compounds read low",1.01
same,normalized growth,"S. cerevisiae deletion strains, locus YPR167C, strain met16, active compounds read low",1.03
same,normalized growth,"S. cerevisiae deletion strains, strain wtn01, active compounds read low",1.03
same,normalized growth,"S. cerevisiae strains, strain wild type, active compounds read low",0.997
